# Compound activity: PubChem BioAssay, several laboratories
# This excerpt belongs to a sample that is enriched for hits.
# HIV RNase H inh-1: HIV-1 RT RNase H inhibitors, primary screen, biochemical, fluorescence. AID 565, 2006. Gag-Pol polyprotein (Human immunodeficiency virus type 1 group M subtype B (isolate …. hit rate 1.9% among 65,000. RT-RNase H RNA/DNA duplex cleavage. inhibition, % at 10 µM; in the data active = inhibition above about 50%
# RmlCD inh mix: RmlC and RmlD coupled enzyme inhibitors, primary screen, biochemical, 384-well, compound mixtures, retest; hit rate 0.39% among 110,000; inhibition, % at 5.5 µM; RmlC/RmlD coupled enzyme inhibition, 384-well mixture HTS; in the data active = inhibition above about 30%, passing the limit was not always enough; inconclusive = no clear call, values can overlap the other calls
# HIV RNase H inh-2: HIV-1 RT RNase H inhibitors, retest, confirmation, biochemical | shares compounds with HIV RNase H inh-1 | inhibition, % at 10 µM | Recombinant RT RNase H, fluorescent RNA/DNA duplex cleavage | AID 651, 2007 | hit rate 39% among 1,000; in the data active = inhibition above about 48%; inconclusive = no clear call, values can overlap the other calls
# Numbers stand for hits; - = inactive; ? = inconclusive; . = no result given.
SMILES,HIV RNase H inh-1,RmlCD inh mix,HIV RNase H inh-2
COc1ccc(C=O)cc1COc1ccc(Cl)cc1[N+](=O)[O-],.,-,.
CC1(C)NC(=O)N(CC(=O)O)C1=O,.,-,.
CC(C)OC(=O)c1c(N)sc2c1CCCC2,87,.,?
C=CCn1c(SCc2cc(=O)n3ccsc3n2)nnc1C1CCCCC1,67,-,-
COC(=O)[C@@]1(Cc2ccc(OC)cc2)[C@H]2c3cc(C(=O)N4CCCC4)n(CCn4cc([N+](=O)[O-])nc4C)c3C[C@H]2CN1C(=O)c1ccccc1,.,-,.
Cc1cccc(/C(N)=N/OC(=O)c2cccs2)c1,.,-,.
N#CC1=C2SCN(c3ccccc3)CN2C(=O)CC1c1ccccc1Cl (stereo not drawn),67,-,-
Cc1oc(-c2ccc(F)cc2)cc1-c1nn2c(-c3ccco3)nnc2s1,-,.,.
O=S(=O)(c1ccc(F)cc1)N1CCC(N2CCN(c3ccccc3)CC2)CC1,-,.,.
CCOC(=O)C1C(=O)NC(SCC(N)=O)=C(C#N)C1c1ccccc1OCC (stereo not drawn),66,-,-
N#Cc1ccsc1NC(=O)CN1CCCCCC1,.,-,.
CCn1c(SCc2ccc(C#N)cc2)nnc1-c1ccc(S(=O)(=O)N2CCCCC2)cc1,-,-,.
C[C@H]1O[C@H](O[C@H]2[C@H](O)[C@@H](O)[C@@H](O[C@H]3[C@H](O)[C@@H](O)C(O)O[C@@H]3CO)O[C@@H]2CO)[C@H](O)[C@@H](O)[C@@H]1N[C@H]1C=C(CO)[C@@H](O)[C@H](O)[C@H]1O (stereo partly drawn),.,-,.
Cc1cc(C)c(C#N)c(SCC(=O)C(C)(C)C)n1,.,-,.
COc1ccc(-c2cn3cccnc3n2)cc1NC(=O)c1ccc(Br)o1,-,-,.
CC1CC(C)(C)NC(=S)S1 (stereo not drawn),78,-,52
COc1cc(C2C(C#N)=C(N)Oc3cc(O)ccc32)cc2c1OCO2 (stereo not drawn),-,-,.
OCCN1CCN(C(=S)c2ccc(Cl)c(Cl)c2)CC1,93,-,66
CCOC(=O)c1c(N)n(Cc2ccco2)c2nc3ccccc3nc12,-,-,.
COc1ccc(C2C(C#N)=C(N)N3C(=C2C#N)Sc2ccccc23)cc1 (stereo not drawn),87,-,60
CCCCCn1c(N2CCN(c3cccc(Cl)c3)CC2)nc2c1c(=O)[nH]c(=O)n2C,-,-,.
COC(=O)c1ccc(C23CC4(C2)[C@H](CN(CC2CCCCC2)[C@@H]4c2ccccc2)C3c2ccc(Cl)nc2)cc1 (stereo partly drawn),.,-,.
CCS(=O)(=O)CCSC(=N)N,.,-,.
OC1(c2ccc(F)cc2)CCN(Cc2nnnn2Cc2cccs2)CC1,-,-,.
COc1ccccc1-c1cc(C(=O)N2CCN(c3ccc(F)cc3)CC2)no1,72,-,-
SMILES,HIV RNase H inh-1,RmlCD inh mix,HIV RNase H inh-2
c1ccc2c(c1)ncn2Cc1nnc2sc(-c3ccc4c(c3)OCO4)nn12,69,-,61
CC1(C(=O)O)CCC(C(=O)N2CCOCC2)C1(C)C (stereo not drawn),-,-,.
C=CCn1c(SCC(=O)OC)nc2sc3c(c2c1=O)CCN(C)C3,-,-,.
COc1cc(/C=C/C(=O)CC(=O)/C=C/c2ccc(O)c(OC)c2)ccc1O,83,-,57
Cc1oc(/N=C/c2ccccc2O)c(C#N)c1C,-,-,.
O=S(=O)(c1ccc(S(=O)(=O)N2CCN(C/C=C/c3ccccc3)CC2)cc1)N1CCCC1,59,-,56
COc1cc(/C=C2/C(=N)N3C=CSC3=NC2=O)ccc1OCCCOc1ccccc1C,.,-,.
O=c1[nH]c(=O)n(-c2ccc(F)cc2)c(O)c1C=Nc1ccccc1N1CCCC1,74,-,62
COc1ccc(-n2nc3cc(C)c(NC(=O)CC(C)C)cc3n2)cc1,65,-,61
CCOC(=O)N1CCc2c(sc3c2C(=O)NC(c2ccc(-c4ccc(Cl)cc4)o2)N3)C1 (stereo not drawn),74,.,97
Cc1ccc(-c2csc(N(C)C(=O)c3c(C)nn(-c4ccccc4)c3Cl)n2)cc1,.,-,.
COC(=O)C1(Cc2ccc(O)cc2)OC(=O)C(O)=C1c1ccc(O)cc1 (stereo not drawn),.,-,.
C/C=C/CSc1nc2c(c(=O)[nH]c(=O)n2C)n1Cc1ccc(C)cc1,80,-,72
O=C(OC(C(=O)NCC1CCCO1)c1ccccn1)c1cccs1 (stereo not drawn),-,-,.
COC(=O)c1ccc2c(c1)NC(=O)C(N1CCCC1)S2 (stereo not drawn),-,-,.
C(=C1/CCCC2=C1Nc1ncnn1C2c1ccccc1)/c1ccccc1 (stereo not drawn),.,-,.
O=C(c1cc(-c2ccco2)on1)N1CCN(c2ccccc2)CC1,-,-,.
C/C=C/Cn1c(SCc2ccccc2)nc2c1c(=O)[nH]c(=O)n2C,50,-,-
Cc1cccn2c(=O)c3cc(C(=O)NCc4cccnc4)c(=N)n(C)c3nc12,-,.,.
O=C(CN(Cc1ccc2c(c1)OCO2)C(=O)CNS(=O)(=O)c1ccccc1)NCc1ccco1,-,-,.
CC(C)(C)c1cc(C(c2cccnc2)N2CCN(CCO)CC2)cc(C(C)(C)C)c1O (stereo not drawn),83,-,-
c1ccc(-c2ccccn2)nc1,-,-,.
N#Cc1ccc(-c2ccccc2)nc1SCC(=O)c1cc2ccccc2oc1=O,.,-,.
